Several values for one entry are separate records, joined by “and”; a condition that tells them apart may be missing. Identical values can stand only once. The campaign covered roughly 16,000 compounds. About 5,100 (32%) were called active. Inconclusive results (about 25%) are left out. This is one part of the list. Values without a mark were called inactive. Calls come from the whole dose curve; as a rule, active = well fitted curve in the direction sought with a large enough effect; inconclusive = small, poorly fitted or top-dose-only effect, or effect the other way; inactive = no such curve, though single readings can be large or run the other way.
% is set by controls: 0 for no effect and ±100 for the full control effect.

This assay deals with Cytochrome P450 3A4 (Homo sapiens) (UniProt P08684). Put plainly: Cytochrome panel assay with activity outcomes. To be noted: recombinant CYP, pro-luciferin dealkylation, luminescence, p450-cyp3a4; series mostly up to 57.1 µM; activity, negative = inhibition: at the top concentration.
Sequence of Cytochrome P450 3A4 (Homo sapiens) (P08684 whole entry, looked up): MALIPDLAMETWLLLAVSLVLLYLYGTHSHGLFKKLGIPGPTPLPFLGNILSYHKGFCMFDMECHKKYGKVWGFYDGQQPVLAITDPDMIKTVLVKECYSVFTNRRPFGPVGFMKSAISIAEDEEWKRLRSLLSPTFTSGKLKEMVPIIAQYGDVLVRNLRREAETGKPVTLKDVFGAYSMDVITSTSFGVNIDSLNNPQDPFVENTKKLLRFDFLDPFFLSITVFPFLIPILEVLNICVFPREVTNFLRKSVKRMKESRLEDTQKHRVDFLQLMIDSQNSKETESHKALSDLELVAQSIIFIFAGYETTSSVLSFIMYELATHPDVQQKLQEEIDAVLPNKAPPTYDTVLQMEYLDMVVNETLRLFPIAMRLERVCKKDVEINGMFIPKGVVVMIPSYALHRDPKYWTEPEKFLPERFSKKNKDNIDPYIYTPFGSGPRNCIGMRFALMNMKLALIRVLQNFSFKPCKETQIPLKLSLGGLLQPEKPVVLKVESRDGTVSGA
For `[N-]=[N+]=NC[C@@H]1O[C@@H](n2cnc3c(N)ncnc32)[C@@H]2O[C@@H]21`, the “activity, negative = inhibition” value is -11.8% [at 11.4 µM].

On to `Clc1ccccc1-c1ccc2ncnc(NCc3cccnc3)c2c1`, for which the AC50 is 2 µM (active).

`Cc1c(NC(=O)CN2C(=O)C3C4C=CC(C4)C3C2=O)c(=O)n(-c2ccccc2)n1C` (stereo not drawn): the AC50 is 22.4 µM (active).

With `COc1ccc2c(CC(=O)NCC3CCC(C(=O)O)CC3)cc(=O)oc2c1` (stereo not drawn), the “activity, negative = inhibition” value is -1.71%.

With `O=Nc1c(-c2c(O)[nH]c3ccccc23)[nH]c2ccccc12`, the AC50 is 7.94 µM (active).

Turning to `COc1ccc(-n2c(=O)c(-c3ccccc3)nc3cnc(N4CCNCC4)nc32)cc1`, the “activity, negative = inhibition” value is -7.64%.

As to `Nc1cc2c(nc3c4ccccc4c(N)cc3[n+]2-c2cccc3ccccc23)c2ccccc12` (tested in a mixture with another compound), the activity, negative = inhibition was -29.5% [at 11.4 µM].

As for `Clc1ccccc1-c1nc(N2CCNCC2)c2ccccc2n1`, the AC50 is 25.1 µM (active).

Consider `Cc1cc(-c2cc(C)c(O)c(C(C)(C)C)c2)cc(C(C)(C)C)c1O`, for which the activity, negative = inhibition was -12.3% [at 11.4 µM].

Turning to `CCOc1ccc(C(=O)Nc2ccc(Cl)cn2)cc1Cl`, the “activity, negative = inhibition” value is -26.9%.

As to `CC(CCc1ccccc1)NS(=O)(=O)c1ccccc1` (stereo not drawn), the “activity, negative = inhibition” value is -25.4%.

Take `CC(C)(C)OC(=O)NCCc1nnc(SCC(=O)Nc2cccc(Cl)c2)o1`: the AC50 is 11.2 µM (active).

On to `O=C(Nc1ccc2oc(=O)c(C(=O)O)cc2c1)Oc1ccccc1`, for which the “activity, negative = inhibition” value was -5.24% [at 11.4 µM].

In the case of `COc1ccc(NC(=O)CSc2nc3ccccc3c(=O)n2CCC(=O)N2CCCCC2)cc1`, the AC50 is 2 µM (active).

Take `CCOC(=O)CCN1C(=O)[C@H]2[C@H]3[C@H](O)[C@H](O)C/C(=N/O[C@@H]4O[C@@H](COC(C)=O)[C@@H](OC(C)=O)[C@@H](OC(C)=O)[C@H]4OC(C)=O)[C@@H]3CC[C@@H]2C1=O`: the activity, negative = inhibition is -20.3% [at 11.4 µM].

Turning to `CCNC(=O)NC(=O)CSc1nc2ccccc2n1CC(C)C`, the AC50 was 12.6 µM (active).

In the case of `CCN1C(=O)[C@H]2[C@@H]3[C@H](O)[C@H](O)CC(=O)[C@H]3CC[C@H]2C1=O`, the activity, negative = inhibition is -13.1% [at 11.4 µM] and -13% [at 11.4 µM].

On to `O=C(NN=C1c2ccccc2-c2ccccc21)c1ccccn1`, for which the AC50 is 14.1 µM (active).

Turning to `CN1C(=O)/C(=N\OC(=O)c2cccc3ccccc23)c2ccccc21`, the AC50 is 28.2 µM (active).

Take `CNC(=O)[C@H](C)[C@H]1C[C@]1(C)[C@H](NC(=O)OCc1ccccc1)c1ccccc1`: the AC50 is 2 µM (active).

Turning to `O=CN1CCN(C[C@H](O)CN2CCCCC2)CC1`, the activity, negative = inhibition was -4.95% [at 11.4 µM].

For `COc1ccccc1NC(=S)NC(=O)c1ccc(-c2ccc(Cl)cc2)o1`, the activity, negative = inhibition was -7.71% [at 2.29 µM].

For `Nc1nc(-c2cc(-c3cccc4ccccc34)nc(N)n2)cc(-c2cccc3ccccc23)n1`, the activity, negative = inhibition is 6.26% [at 11.4 µM].

On to `O=C(O)CSc1ccn(Cc2ccccc2)c1`, for which the activity, negative = inhibition is -1.15% [at 11.4 µM].

Consider `Cc1ccc(-n2[nH]c(=O)c3cccnc32)cc1`, for which the “activity, negative = inhibition” value is -5.23%.

As for `CCOC(=O)N1CCN(S(=O)(=O)c2ccc3[nH]cc(C(=O)O)c(=O)c3c2)CC1`, the “activity, negative = inhibition” value was -14.5%.

In the case of `CCNC(=O)COC(=O)c1cc(-c2ccc(OC)cc2)nc2ccccc12`, the AC50 was 14.1 µM (active).

As for `Cc1cc2c(cc1S(N)(=O)=O)S(=O)(=O)CCC2`, the activity, negative = inhibition is -0.57% [at 25.6 µM].

As to `COc1cccc(C(C(=O)Nc2ccc(F)cc2)N(C(=O)Cn2nnc3ccccc32)C2CC2)c1` (stereo not drawn), the AC50 is 2.82 µM (active).

For `NC(=O)CCCC1=NS(=O)(=O)c2ccccc2N1`, the “activity, negative = inhibition” value was -25.6%.

For the compound `CC(C)(C)NC(=O)NC(=O)CSc1nnc2ccccn12`, the “activity, negative = inhibition” value was 13.5%.

For `Cc1cccc(C(=O)N/N=C/c2ccc(OCC(=O)N3CCCCC3)cc2)c1`, the AC50 is 20 µM (active).

For the compound `c1ccc2cc(-c3cc(-c4cc(-c5ccc6ccccc6c5)on4)no3)ccc2c1`, the activity, negative = inhibition is -8% [at 11.4 µM].

With `CC(C)c1ccc(-c2nnn(CCC(=O)O)n2)cc1`, the “activity, negative = inhibition” value was -9.35%.

For the compound `O=c1oc2cc(N=Cc3ccc4c(c3)OCO4)ccc2c2ccccc12`, the AC50 was 3.98 µM (active).

For `CC(C)(C)c1cc(C(=O)O)c(CN2CCCCC2)o1`, the “activity, negative = inhibition” value was -12.5%.

In the case of `CCCCNC(=O)NS(=O)(=O)c1ccc(C(=O)OC(C)C)o1`, the “activity, negative = inhibition” value is 1.1%.

Consider `CCn1c(-c2ccoc2C)n[nH]c1=S`, for which the “activity, negative = inhibition” value is -8%.

Take `N[C@H](C(=O)O)[C@H](OCc1ccccc1)C(=O)O`: the “activity, negative = inhibition” value is 7.73%.

For `CC(C)(C)c1ccc(S(=O)(=O)/C=C\C#N)cc1`, the AC50 is 25.1 µM (active).

Regarding `CN(C)c1ccc(-c2ccc3ncnc(NC4CC4)c3c2)cc1`, the AC50 was 3.16 µM (active).

On to `Cn1c(C(=O)Nc2ccccc2)cc2sccc21`, for which the AC50 was 25.1 µM (active).

As for `O=C(OC(C(=O)NC1CCCC1)c1ccncc1)C1=Cc2ccccc2OC1` (stereo not drawn), the AC50 is 3.98 µM (active).

Turning to `O=[N+]([O-])c1c(NCCO)cc(Sc2nc3ccccc3s2)c2nonc12`, the AC50 is 25.1 µM (active).

As to `c1ccc(Cn2c(CN3CCCC3)nc3ccccc32)cc1`, the activity, negative = inhibition was -12.3% [at 2.29 µM].

On to `CCCCCCCCC(=O)N/N=C/c1ccccn1`, for which the “activity, negative = inhibition” value was -18.3%.

With `C/C(CCN1CCCc2nc(C)c(C)cc21)=N\O[C@@H](C)CN1CCCCc2nc(C)c(C)cc21`, the AC50 was 3.98 µM (active).

`O=C(O)/C=C\C(=O)Nc1ccccn1`: the activity, negative = inhibition was -10.9% [at 11.4 µM].

For `O=C(O)c1c[nH]c2cc(OCc3ccccc3)ccc2c1=O`, the activity, negative = inhibition is -10.2% [at 11.4 µM].

For `O=C(O)c1c(-c2c3ccc(=O)cc-3oc3cc(O)ccc23)cc2ccccc2c1-c1ccccc1`, the activity, negative = inhibition is -8.67% [at 11.4 µM].

As for `COc1ccc(NC(=O)CC2C(=O)N(c3cccc(OC)c3)C(=O)N2C2CCCCC2)cc1` (stereo not drawn), the AC50 was 8.91 µM (active).

For `COc1ccc(Oc2ncc3nc(C)c(=O)n(Cc4cccs4)c3n2)cc1`, the AC50 is 3.16 µM (active).

Take `N=C1CCC[C@@H]1C(=S)SCCC(N)=O`: the activity, negative = inhibition was -30.7% [at 11.4 µM].

As to `Cc1cc(Cl)nc(NC(=O)CSc2ccc(Cl)cc2)n1`, the activity, negative = inhibition is -7.2% [at 11.4 µM].

Turning to `O=S1(=O)C=C(N2CCOCC2)c2ccccc21`, the activity, negative = inhibition is -21% [at 11.4 µM].

`Cc1cccc(CNc2ccnc(-c3ccc(C(=O)N(C)C)cc3)n2)c1`: the AC50 was 3.16 µM (active).

Take `Cn1c(=O)c2nc(-c3ccccc3)oc2c2ccccc21`: the AC50 is 12.6 µM (active).

As to `O=C(COc1cccc(NC(=O)c2cccc([N+](=O)[O-])c2)c1)c1ccc(Br)cc1`, the “activity, negative = inhibition” value is 25.1%.

As to `COc1ccccc1COC(=O)Nc1c(C)nn(C)c1Cl`, the AC50 was 15.8 µM (active).

As for `CO[C@H]1COC(=O)CCC[C@H](C)[C@H](OC)COC(=O)C/C=C\[C@@H]1C`, the activity, negative = inhibition is -29.6% [at 11.4 µM].

Regarding `COc1ccc([N+](=O)[O-])cc1NCc1ccccc1C`, the AC50 is 12.6 µM (active).

Regarding `CCC(=O)O[C@@H]1[C@H](C)O[C@H](O[C@H]2[C@@H](N(C)C)[C@H](O)[C@@H](O[C@@H]3[C@@H](CC=O)C[C@@H](C)[C@@H](O)/C=C\C=C/C[C@@H](C)OC(=O)C[C@@H](OC(=O)CC)[C@H]3OC)O[C@H]2C)C[C@]1(C)O`, the activity, negative = inhibition is -19% [at 25.6 µM].

Take `CC(C)OC(=O)C1=C2SCC(=O)N2C(N)=C(C#N)C1`: the activity, negative = inhibition is -16.2% [at 11.4 µM].

Take `CC(=O)c1c(N2CCC(C(N)=O)CC2)nc(=S)n(-c2ccccc2)c1C`: the “activity, negative = inhibition” value was 28.2% [at 2.29 µM].

For `Cc1ccc(OCC(=O)Nc2ccccc2-c2ccccc2)cc1`, the AC50 was 20 µM (active).

Consider `CCOc1c(OC(C)=O)ccc(/C=C/c2ccc3cccc(OC(C)=O)c3n2)c1[N+](=O)[O-]`, for which the AC50 was 10 µM (active).

Turning to `CN(C)Cc1ccccc1-c1nccc(NC2CC2)n1`, the AC50 is 15.8 µM (active).

Take `O=C1C[C@@H](O)[C@@H](O)[C@H]2[C@@H]3C(=O)N(Cc4ccccc4)C(=O)[C@@H]3CC[C@H]12`: the activity, negative = inhibition is -12.1% [at 11.4 µM] and -10.8% [at 11.4 µM].

In the case of `N=c1nc(N)nc(N)n1-c1ccc(S(N)(=O)=O)cc1`, the activity, negative = inhibition is -8.91% [at 11.4 µM].

Consider `COC(=O)N1CCC2(CCN(C(=O)Nc3cccc(F)c3)CC2)CC1`, for which the “activity, negative = inhibition” value was 28.7%.

Take `COc1ccccc1CNc1ncncc1-c1ccccc1Cl`: the AC50 was 0.2 µM (active).

In the case of `CCc1cccc2c(C=C(C#N)C#N)cn(CC(=O)N3CCCC3)c12`, the “activity, negative = inhibition” value is -15.2%.

For the compound `CC(O)(P(=O)(O)O)P(=O)(O)O`, the activity, negative = inhibition is -6.71% [at 25.6 µM].

For the compound `CN(C)Cc1ccccc1-c1ccc2ncnc(NC3CCNCC3)c2c1`, the “activity, negative = inhibition” value was -12.9%.

On to `Cc1c(C)c(C)c(CC2(C)CSC2)c(CC2(C)CSC2)c1C`, for which the activity, negative = inhibition was -14.4% [at 11.4 µM].

With `O=C(CSCc1ccc(Cl)cc1)Nc1ccc2c(c1)OCCO2`, the activity, negative = inhibition is -20.7% [at 11.4 µM].

Take `COc1ccccc1CN1CC2(CCN(S(=O)(=O)c3ccccc3)CC2)C1`: the AC50 was 20 µM (active).

Take `COc1ccccc1CNC(=O)c1cc2c(C)nn(Cc3ccc(F)cc3)c2s1`: the AC50 is 2.82 µM (active).

Consider `Nc1ccc(S(=O)(=O)Nc2ccc(Cl)nn2)cc1`, for which the activity, negative = inhibition was -19.2% [at 25.6 µM].

With `c1ccc(CCSc2nccn2-c2ccccc2)cc1`, the AC50 is 14.1 µM (active).

`O=C(O)c1cc2ccccc2c(S(=O)(=O)O)c1O`: the activity, negative = inhibition is 1.86% [at 11.4 µM].

Consider `CC(C)(C)c1ccc(OC(=O)Nc2ccc(O)c(C(=O)O)c2)cc1`, for which the activity, negative = inhibition is -11.3% [at 11.4 µM].

Turning to `COc1cccc(-n2ccnc2SCC(=O)Nc2nccs2)c1`, the AC50 is 3.55 µM (active).

As usually defined, the AC50 is the midpoint of the concentration-response curve, whichever way the signal moves.

The record behind these values is PubChem BioAssay AID1851 (National Center for Advancing Translational Sciences (NCATS), 2009).
